Data reported in PubChem BioAssay (NCATS).
Values joined by “and” are separate entries in the source; they are usually repeats but may differ in a detail not shown here. Equal values may be shown once. Records with an inconclusive call do not appear. A call without a number means that no potency is given here. Active and inactive are the calls of the source. The call rests on the fitted dose curve; in most records, active means well fitted curve in the direction sought with a large enough effect; inconclusive means small, poorly fitted or top-dose-only effect, or another doubt; inactive means no such curve, though single readings can be large; an effect the other way counts as inactive or inconclusive.

Columns and labels:
[1] = qHTS of pediatric cancer cell lines to identify multiple opportunities for drug repurposing: Primary screen for LAN-5 cells (AID 1347100)
Outline: (§1)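 Viability after 48 h compound treatment at 37C, 500-1,000 cells/well, read as ATP luminescence with CellTiter-Glo. Primary screens used 11-point (MIPE, 0.78 nM-46 µM) or 8-point (NPC, 0.59 nM-46 µM) final concentrations; follow-up screens used 11-point dilutions.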

[2] = qHTS of pediatric cancer cell lines to identify multiple opportunities for drug repurposing: Primary screen for BT-12 cells (AID 1347101); further: nearly all actives have a fitted effect of over 25% in size
Outline: (§2)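 Cells (500-1,000/well) rested 5 h, then received compounds for 48 h; metabolically active cells were measured by CellTiter-Glo luminescence. Final concentrations spanned up to 46 µM (MIPE, 11-point) or 0.59 nM-46 µM (NPC, 8-point) in primary screens, 11-point in follow-ups.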

[3] = qHTS of pediatric cancer cell lines to identify multiple opportunities for drug repurposing: Primary screen for OHS-50 cells (AID 1347103); further: nearly all actives have a fitted effect of over 40% in size
Outline: as §2

[4] = qHTS of pediatric cancer cell lines to identify multiple opportunities for drug repurposing: Primary screen for MG 63 (6-TG R) cells (AID 1347105); further: nearly all actives have a fitted effect of over 50% in size
Outline: (§3)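 Viability was measured as metabolically active cells after 48 hours of treatment, read by CellTiter-Glo luminescence. Compounds were tested at multiple final concentrations, giving concentration-response curves.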

[5] = qHTS of pediatric cancer cell lines to identify multiple opportunities for drug repurposing: Primary screen for control Hh wild type fibroblast cells (AID 1347106); further: nearly all actives have a fitted effect of over 55% in size
Outline: as §1

[6] = qHTS of pediatric cancer cell lines to identify multiple opportunities for drug repurposing: Primary screen for Rh30 cells (AID 1347107); further: nearly all actives have a fitted effect of over 75% in size
Outline: as §1

[7] = qHTS of pediatric cancer cell lines to identify multiple opportunities for drug repurposing: Primary screen for Rh41 cells (AID 1347108); further: nearly all actives have a fitted effect of over 70% in size
Outline: as §3

[8] = qHTS of pediatric cancer cell lines to identify multiple opportunities for drug repurposing: Primary screen for Rh18 cells (AID 1347102); further: nearly all actives have a fitted effect of over 65% in size
Outline: as §1

[9] = qHTS of pediatric cancer cell lines to identify multiple opportunities for drug repurposing: Primary screen for RD cells (AID 1347104); further: nearly all actives have a fitted effect of over 55% in size
Outline: as §3

[10] = qHTS of pediatric cancer cell lines to identify multiple opportunities for drug repurposing: Confirmatory screen for NB1643 cells (AID 1347109); further: nearly all actives have a fitted effect of over 45% in size
Outline: as §1
Potency means the concentration at half of the fitted maximal effect.

SMILES	Potency [1]	Potency [2]	Potency [3]	Potency [4]	Potency [5]	Potency [6]	Potency [7]	Potency [8]	Potency [9]	Potency [10]
CC(C)OC(=O)C1=CN(C(=O)c2ccc(F)c(F)c2)CC(C)(C)c2c1[nH]c1ccccc21	inactive	inactive	inactive	inactive	inactive	inactive	inactive			
NC(=O)C1CCCc2c1[nH]c1ccc(Cl)cc21 (centres undefined)	inactive	inactive		inactive	inactive			inactive		
CCc1ccc(CCOc2ccc(CC3SC(=O)NC3=O)cc2)nc1 (centres undefined)	inactive	inactive		inactive	inactive	inactive	inactive		inactive	
CCCCNc1cc(C(=O)O)cc(S(N)(=O)=O)c1Oc1ccccc1	inactive	inactive	inactive	inactive	inactive	inactive	inactive		inactive	
COc1ccc(CC2=NN3C([C@@H](CCc4ccccc4)[C@@H](C)O)=NC(C)C3C(=O)N2)cc1OC (some centres undefined)	inactive	inactive		inactive	inactive			inactive		
Nc1nc2c(ncn2COCCO)c(=O)[nH]1	inactive	inactive		inactive	inactive	inactive	inactive	inactive	inactive	inactive
CN(C(=O)c1ccc(F)cc1C(F)(F)F)C1CCN(c2nnc(-c3ccnn3C)c3ccccc23)CC1	inactive	21.7 µM (active)	24.3 µM (active)		inactive					
CCn1c(-c2nonc2N)nc2c(C#CC(C)(C)O)ncc(OC[C@H]3CCCNC3)c21	5.26 µM (active)	inactive			inactive	inactive		inactive	23.5 µM (active)	
COc1ccc(C2=N[C@H](c3ccc(Cl)cc3)[C@H](c3ccc(Cl)cc3)N2C(=O)N2CCNC(=O)C2)c(OC(C)C)c1	2.35 µM (active)	24.3 µM (active)			inactive		18.7 µM (active)	5.26 µM (active)		
Oc1ccc(C2CNCCc3c2cc(O)c(O)c3Cl)cc1 (centres undefined)	inactive	inactive		inactive	inactive	inactive	inactive	inactive	inactive	
O=C(O)[C@@H](c1ccc(OCc2ccc3ccccc3n2)cc1)C1CCCC1	inactive	inactive		inactive	inactive	inactive			inactive	
O=c1n(CCCN2CCN(c3cccc(Cl)c3)CC2)nc2ccccn12	inactive	inactive	inactive	inactive	inactive	inactive	inactive		inactive	
NC(=O)c1ccc(-c2nc(-c3ccc4c(c3)OCCO4)c(-c3ccccn3)[nH]2)cc1	inactive	inactive		inactive	inactive	inactive		inactive		
CCn1cc(C(=O)O)c(=O)c2cc(F)c(N3CCNC(C)C3)c(F)c21 (centres undefined)	inactive	inactive		inactive	inactive	inactive	inactive	inactive		
C[C@H](NC(=O)Cc1cc(F)cc(F)c1)C(=O)N[C@@H]1C(=O)N(C)c2ccccc2-c2ccccc21	inactive	inactive		11.8 µM (active)	inactive	inactive	14.8 µM (active)	inactive		
c1ccc([C@H]2CN3CCSC3=N2)cc1	inactive	inactive	inactive	inactive	inactive	inactive	inactive		inactive	
COCC(=O)NCC=Cc1ccc2ncnc(Nc3ccc(Oc4ccc(C)nc4)c(C)c3)c2c1	18.7 µM (active)	19.3 µM (active)	19.3 µM (active)	inactive	inactive					
Cc1cc(C=c2sc3nc4ccccc4n3c2=O)c(C)n1-c1ccccc1	inactive	inactive		inactive	inactive				inactive	
Nc1nc2[nH]cc(CCc3ccc(C(=O)N[C@@H](CCC(=O)O)C(=O)O)cc3)c2c(=O)[nH]1	inactive	inactive			inactive	inactive		inactive		20.8 µM (active)
COc1cccc2cc(-c3nc(C4CCC(C(=O)O)CC4)n4ncnc(N)c34)[nH]c12 (centres undefined)	inactive	0.344 µM (active)	0.109 µM (active)			inactive				inactive

SMILES	Potency [1]	Potency [2]	Potency [3]	Potency [4]	Potency [5]	Potency [6]	Potency [7]	Potency [8]	Potency [9]	Potency [10]
NCCCC(N)(C(=O)O)C(F)F (centres undefined)	inactive	inactive		inactive	inactive	inactive	inactive	inactive		inactive
Cc1csc(NC(=O)c2sc3nc4c(c(C(F)(F)F)c3c2N)CCC4)n1	inactive	inactive		inactive	2.64 µM (active)			inactive		
O=NN(CCCl)C(=O)NCCCl	inactive	inactive		inactive	inactive	inactive	inactive	inactive	inactive	inactive
NC(=O)c1ccc(-c2nc(-c3ccc4c(c3)OCO4)c(-c3ccccn3)[nH]2)cc1	inactive	inactive		inactive	inactive	inactive	inactive		inactive	
Cc1c(CN2CCN(C(=O)C(C)C)CC2)sc2c(N3CCOCC3)nc(-c3cnc(N)nc3)nc12	0.662 µM (active)	0.685 µM (active)	0.0343 µM (active)	0.118 µM (active)		1.87 µM (active)	0.235 µM (active)		0.935 µM (active)	
NC(=O)c1ccc(I)c([N+](=O)[O-])c1	inactive	inactive	inactive	inactive		inactive			inactive	
O=c1[nH]cnc2[nH]ncc12	inactive	inactive		inactive	inactive	inactive	inactive		inactive	
CC(C)(Sc1ccc(CCN(CCCCC2CCCCC2)C(=O)NC2CCCCC2)cc1)C(=O)O	20.9 µM (active)				inactive	inactive		inactive		
N=c1nc(N2CCCCC2)cc(N)n1O	inactive	inactive		inactive	inactive	inactive	inactive			
O=c1[nH]c(-c2ccc(C(F)(F)F)cc2)nc2c1CSCC2	inactive				inactive			inactive		
Nc1cccc(S(=O)(=O)N2CCCN(S(=O)(=O)c3ccc4c(c3)OCCO4)CC2)c1	inactive			inactive	inactive	inactive		inactive	inactive	
CCCCCCCc1ccc(CCc2cccc(O)c2C(=O)O)cc1	inactive				inactive			inactive		
CS(=O)(=O)c1ccc(C(=O)Nc2ccc(Cl)c(-c3ccccn3)c2)c(Cl)c1	inactive		inactive		inactive	inactive		inactive		
Nc1nccc(-c2ccc3noc(-c4ccc(Cl)cc4)c3c2)n1	inactive			inactive		inactive	inactive	inactive	inactive	
Cn1cnc([N+](=O)[O-])c1Sc1ncnc2nc[nH]c12	6.79 µM (active) and 5.26 µM (active)		1.4 µM (active) and 3.47 µM (active) and 3.06 µM (active)	inactive	inactive	inactive		inactive		
Cc1cnc(Nc2ccc(OCCN3CCCC3)cc2)nc1Nc1cccc(S(=O)(=O)NC(C)(C)C)c1	inactive				inactive	inactive	inactive	inactive		
Cc1cn[nH]c1	inactive		0.611 µM (active)	inactive	inactive	inactive		inactive		inactive
COCCNCCCn1c(C(=O)CF)c(-c2ccc(C)cc2)c2c(N)ncnc21	inactive	inactive			inactive		inactive			
Cc1cccc(-c2nn(C(=S)Nc3ccccc3)cc2-c2ccnc3ccccc23)n1	inactive			inactive	inactive	inactive	inactive	inactive	inactive	
COc1cc(Nc2ncc3c(n2)-c2ccc(Cl)cc2C(c2c(F)cccc2OC)=NC3)ccc1C(=O)O	0.0093 µM (active)			5.9 µM (active)	inactive			20.9 µM (active)		

SMILES	Potency [1]	Potency [2]	Potency [3]	Potency [4]	Potency [5]	Potency [6]	Potency [7]	Potency [8]	Potency [9]	Potency [10]
CCOc1cc(C=C2C(=O)N(c3ccccc3)N=C2C)cc(Cl)c1OCC(=O)OC	18.7 µM (active)	inactive			inactive	inactive			inactive	
CCn1c(-c2nonc2N)nc2cnc(Oc3cccc(NC(=O)c4ccc(OCCN5CCOCC5)cc4)c3)cc21	2.96 µM (active)	6.11 µM (active)		inactive	inactive					
CN(C)c1ccc(Nc2nc(N)n(C(=O)c3c(F)cccc3F)n2)cc1	0.833 µM (active)			18.7 µM (active)	inactive	inactive	inactive	inactive		
COc1cc(F)c(F)c(Nc2ccc(I)cc2F)c1NS(=O)(=O)C1(C[C@H](O)CO)CC1	inactive			inactive	inactive			inactive		
Cc1ccc(-n2nc(C(C)(C)C)cc2NC(=O)Nc2ccc(OCCN3CCOCC3)c3ccccc23)cc1	inactive				inactive	inactive	inactive	inactive	26.4 µM (active)	
Cc1cc(SCc2sc(-c3ccc(C(F)(F)F)cc3)nc2C)ccc1OCC(=O)O	inactive			inactive	inactive	inactive		inactive		
Cc1oncc1C(=O)Nc1ccc(C(F)(F)F)cc1	inactive			inactive	inactive	inactive	inactive	inactive	inactive	inactive
O=C(Nc1ccc(F)c(C(F)(F)F)c1)Nc1nnc(-c2ccncc2)s1	inactive		inactive		inactive		inactive	inactive		
CCOc1cc(N2CCC(O)CC2)ccc1Nc1ncc2c(n1)N(C)c1ccccc1C(=O)N2C	0.0935 µM (active)	0.0863 µM (active)		3.72 µM (active)	inactive		2.96 µM (active)		0.148 µM (active)	16.5 µM (active)
Cc1ccccc1C(OCCN(C)C)c1ccccc1 (centres undefined)	inactive	inactive		inactive	inactive	inactive	inactive		inactive	
O=C(Nc1nc2ccccc2n1CCN1CCOCC1)c1cccc([N+](=O)[O-])c1	3.72 µM (active)	21.7 µM (active)			inactive		18.7 µM (active)			
CS(=O)(=O)Oc1ccc2c(NC(N)=O)c(C(=O)c3ccc(Cl)cc3Cl)oc2c1	2.09 µM (active)		1.53 µM (active)	18.7 µM (active)		inactive		2.35 µM (active)	13.2 µM (active)	
O=C(c1cc(Cc2n[nH]c(=O)c3ccccc23)ccc1F)N1CCN(C(=O)C2CC2)CC1	14.8 µM (active)		24.3 µM (active)					inactive		inactive
Cc1ccc(N(CC2=NCCN2)c2cccc(O)c2)cc1	inactive			inactive	inactive	inactive	inactive	inactive	inactive	
N#CC[C@H](C1CCCC1)n1cc(-c2ncnc3[nH]ccc23)cn1	18.7 µM (active)	inactive			inactive					
CN(C)c1ccc(C2Nc3ccc4ccccc4c3C3=C2C(=O)CC(C)(C)C3)cc1Br (centres undefined)	inactive	inactive			inactive	inactive				
O=S(=O)(N=Cc1c(O)ccc2ccccc12)c1cccs1	inactive			2.35 µM (active)		inactive	3.72 µM (active)	inactive		
COc1ccc2nc(S(=O)Cc3ncc(C)c(OC)c3C)[nH]c2c1 (centres undefined)	inactive			inactive	inactive	inactive	inactive	inactive	inactive	
CC(C)(C)OC(=O)CN(Cc1ccc(Cl)cc1)Cc1ccc([N+](=O)[O-])s1	inactive			inactive	inactive	inactive		inactive		
